According to PubChem BioAssay:
Activity calls are given as the source filed them. How the calls were made is not given here.

What follows are compounds tested against Pantothenate synthetase (Mycobacterium tuberculosis (strain ATCC 25618 / H37Rv)) (UniProt P9WIL5) (assay: Coupled enzyme confirmation of inhibitors against recombinant Mtb PanC (AID 375;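 further: 0% = full reaction with vehicle and 100% = no enzyme background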)). Settings: coupled enzyme assay; at 10 µM, stronger effect = higher value.
Chain of Pantothenate synthetase (Mycobacterium tuberculosis (strain ATCC 25618 / H37Rv)) (P9WIL5 whole entry, looked up): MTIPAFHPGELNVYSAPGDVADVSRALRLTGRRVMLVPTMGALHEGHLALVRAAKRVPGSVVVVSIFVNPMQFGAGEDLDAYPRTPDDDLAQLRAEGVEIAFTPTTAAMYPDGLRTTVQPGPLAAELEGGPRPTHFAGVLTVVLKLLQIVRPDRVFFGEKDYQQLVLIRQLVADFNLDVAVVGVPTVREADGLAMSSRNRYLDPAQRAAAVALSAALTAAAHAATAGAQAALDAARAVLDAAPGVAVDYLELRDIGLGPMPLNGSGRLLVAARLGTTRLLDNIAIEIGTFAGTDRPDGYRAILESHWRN

SMILES | inhibition
CCOC(=O)Nc1cc(OCC)c(NC(=O)C2CC2)cc1OCC | 0% (inactive)
O=C(c1nc2n(n1)C(c1ccc(Cl)cc1)C=C(c1ccccc1)N2)N1CCOCC1 (configuration not stated) | 0% (inactive)
CN(C)C(=O)CN(C)S(=O)(=O)c1ccc(Cl)cc1 | 0% (inactive)
Cc1cccc2cc(COC(=O)C(C)(C)C)c(=O)[nH]c12 | 0% (inactive)
OC(COc1ccc2ccccc2c1)CN1CCOCC1 (configuration not stated) | 0% (inactive)
N#CCCCCn1c(-c2cncs2)nc2ccccc21 | 0% (inactive)
COc1ccc(-c2noc(COc3ccc4ccccc4c3Br)n2)cc1OC | 6% (inactive)
O=C(Nc1ccc2oc(-c3ccncc3)nc2c1)c1cccs1 | 0% (inactive)
CCCCN(CC)S(=O)(=O)c1ccc2c(c1)CCCN2C(C)=O | 6% (inactive)
Cc1ccc2c(c1)c1c3n2CC(=C2C(=O)OC(C)(C)OC2=O)NC3CCC1 (configuration not stated) | 6% (inactive)
CC(C)CC1NC2(C(=O)N(C)c3ccccc32)C2C(=O)N(C(C)C)C(=O)C12 (configuration not stated) | 0% (inactive)
O=C(Cn1nc(Cc2cccnc2)c2ccccc2c1=O)Nc1ccc2c(c1)OCO2 | 0% (inactive)
CC1Cc2ccccc2N1S(=O)(=O)c1ccc2c(c1)n(C)c(=O)c(=O)n2C (configuration not stated) | 0% (inactive)
Cc1ccc(-c2ccc(=O)n(CC(=O)NCCCN3CCCCC3C)n2)cc1 (configuration not stated) | 0% (inactive)
Cc1cccc(-n2c(N)c(C(=O)N3CCN(C)CC3)sc2=S)c1 | 1% (inactive)
CC(C)C(NC(=O)c1ccccc1NC(=O)c1ccco1)C(=O)O (configuration not stated) | 4% (inactive)
COc1ccc(C2N(C(=O)c3ccccc3)CCN2C(=O)c2ccccc2)cc1 | 0% (inactive)
COc1cccc(C(=O)NC2=NCCS2)c1 | 0% (inactive)
Cn1nnc2c(sc3nc(N4CCOCC4)c4c(c32)CCCC4)c1=O | 8% (inactive)
COCCn1c(-c2ccc(OC)c(OC)c2)nc2ccccc21 | 0% (inactive)
CN1C(=O)c2c(sc3c2CCCC3)NC1c1ccccc1O (configuration not stated) | 0% (inactive)
COc1ccccc1OCC(=O)Nc1cccc(-c2nc3ccccc3o2)c1 | 0% (inactive)
